Screening data as filed in PubChem BioAssay.
NIH3T3 tox: kills NIH 3T3 cells; NIH 3T3 viability, CellTiter-Glo ATP luminescence, 48-72 h; Potency, µM (top dose mostly 96.7 µM), inactives show at the top dose activity change, negative = cytotoxicity, most hits filed as inhibitors; 4.3% of 94,000 active; AID 1345082; note: nearly all actives have a fitted effect of over 55% in size
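Luminescent ATP readout (CellTiter-Glo, 10 min RT) after 48 or 72 hr compound exposure of NIH 3T3 cells seeded at 400 cells/well in 1536-well format; quantitative HTS.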
Luciferase inh: Photinus pyralis luciferase inhibition; P08659; purified P. pyralis luciferase, luminescence, biochemical; 2.5% of 76,000 active; Potency, µM (doses to about 115 µM), usual class: inhibitors; note: nearly all actives have a fitted effect of over 65% in size
Target sequence (P08659 whole entry, looked up): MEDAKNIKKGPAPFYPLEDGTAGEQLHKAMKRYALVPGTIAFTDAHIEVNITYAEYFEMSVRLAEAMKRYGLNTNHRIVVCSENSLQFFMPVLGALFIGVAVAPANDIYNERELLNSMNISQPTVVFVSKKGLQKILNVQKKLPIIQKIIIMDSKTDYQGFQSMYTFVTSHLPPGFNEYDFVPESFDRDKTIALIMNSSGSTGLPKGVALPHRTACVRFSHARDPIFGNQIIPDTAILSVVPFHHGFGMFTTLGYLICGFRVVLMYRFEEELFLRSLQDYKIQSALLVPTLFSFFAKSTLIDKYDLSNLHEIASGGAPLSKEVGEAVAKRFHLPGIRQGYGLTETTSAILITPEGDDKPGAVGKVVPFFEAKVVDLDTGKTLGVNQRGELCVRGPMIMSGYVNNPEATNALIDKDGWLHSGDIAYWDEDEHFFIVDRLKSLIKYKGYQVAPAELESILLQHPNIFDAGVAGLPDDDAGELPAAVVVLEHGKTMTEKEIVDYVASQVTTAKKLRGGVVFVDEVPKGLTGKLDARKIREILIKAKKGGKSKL
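Purified 10nM P. pyralis luciferase with 10uM D-luciferin and 10uM ATP in 50mM Tris acetate pH 7.5, 10mM Mg acetate, 0.01% Tween-20, 0.05% BSA. qHTS titration; luminescence read by CCD imager.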
hNpr1 antagonist: blocks ANP-stimulated signaling of human Npr1 receptor. P16066. HEK293 hNpr1 GloSensor cGMP, ANP-stimulated luminescence. Potency, µM (series often up to 46.3 µM), without a hit: at the top dose activity change, negative = inhibition, hits mostly inhibitors. 1.6% of 76,000 active. AID 1347048; calls by dose curve; note: nearly all actives have a fitted effect of over 60% in size
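Compound pre-incubated 30 min at room temperature on GloSensor-loaded HEK293 cells stably carrying hNpr1 and the pGS-40F cGMP biosensor. Stimulation uses hNppA at 0.1 nM final; luminescence is taken at baseline and 20 min post-agonist.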
HEK cytotox: HEK 293 cell cytotoxicity | HEK 293 viability, ATP luminescence (CellTiter-Glo), 48-72 h | Potency, µM (titrated, usually from 115 µM), for the others: at the top dose activity change, negative = cytotoxicity, most hits filed as inhibitors | 6.6% of 94,000 active; note: nearly all actives have a fitted effect of over 60% in size
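Pintool-delivered compounds were incubated with HEK 293 cells (250 cells/well) at 37 degree Celsius for 48 or 72 hr. ATP-dependent luminescence (CellTiter-Glo) then reported remaining viable cells.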
The depositor's hits bear a star; i = inactive; ? = inconclusive; · = no result given; [ ] = remark or other dose. Shown are actives, neighbours in structure and some others; about 11% of the full set was active somewhere. Unless noted, calls come from the whole dose curve; as a rule, active = well fitted curve in the direction sought with a large enough effect; inconclusive = small, poorly fitted or top-dose-only effect, or another doubt; inactive = no such curve, though single readings can be large; an effect the other way counts as inactive or inconclusive. % is set by controls: 0 for no effect and ±100 for the full control effect; potency is the fitted concentration of half-maximal effect.

SMILES	NIH3T3 tox	Luciferase inh	hNpr1 antagonist	HEK cytotox
Cc1cccc(N2CCN(C(=O)c3ccc4c(c3)N(C)C3CCCCCN3C4=O)CC2)c1 (stereo not given)	?	i	-7%	40µM*
O=C(c1c(OCC2CC2)cc(=O)n2c1CCOCC2)N1CCN(c2ncccn2)CC1	-13%	i	-8%	1%
COc1ccc(F)cc1Nc1cnc2ccc(N(C)C)nn12	?	i	1%[70.6 µM]	100µM*
CCN1CCN(C(=O)c2ccc3nnc(-c4ccccc4OC)n3c2)CC1	-15%	·	·	0%
O=C(NCCc1ccccc1)Nc1cnc2c(c1)CCC2	-12%	·	·	i
O=C(NCC1CN(C(=O)Cc2ccc(C(F)(F)F)cc2)CC12CN(c1ccccc1)C2)c1ccccc1 (stereo not given)	?	i	-3%	?
Cc1cnc(-c2ccccc2)n1CCNS(=O)(=O)c1ccccc1	-8%	i	5%	3%
COc1ccc(-c2cc3c(ccn3C)c(C(=O)NCCc3cnc[nH]3)n2)cn1	25µM*	i	3%[70.6 µM]	?
CN(Cc1cccnc1)c1nc2c(c(=O)[nH]1)CCN(Cc1ccc(F)cc1F)CC2	?	i	-25%	?
COc1ccccc1NC(=O)Cn1c(N(C)Cc2ccccc2)nc(C)cc1=O	?	i	-26%	?
Cc1nc(-c2cccc(Cl)c2)n(CC(=O)NC(C)C)c(=O)c1CCO	-9%	i	2%	?
CN(C)c1nccnc1OC1CCN(C(=O)CC2CCCC2)C1 (stereo not given)	-7%	35µM*	6%	?
CN1c2cc(C(=O)N3CCN(c4ccccc4Cl)CC3)ccc2C(=O)N2CCCCC21 (stereo not given)	?	i	0%	40µM*
CN(C)c1ccc(C(=O)NC[C@H]2O[C@@H](CO)[C@@H](O)[C@H]2N2CCN(c3ccccc3)CC2)cc1	1%	i	-1%	4%
COc1ccc(-c2noc(-c3cccn3CC(=O)N3CCN(c4ccccc4OC)CC3)n2)cc1F	?	?	-15%	?
CNC(=O)c1cc(-c2cnn(C)c2)cc2c1OCCN2Cc1cccnc1	40µM*	i	2%[70.6 µM]	i
OC[C@@H]1CN(CC2CC2)C[C@H]1c1nc(-c2ccncc2)no1	-11%	35µM*	0%	-3%
CN(C)Cc1cccc(-c2cc3c(ccn3Cc3ccncc3)c(N3CCOCC3)n2)c1	40µM*	i	-11%[70.6 µM]	89µM*
O=C(NC1CCNCC1)C1CCCN(c2nc(-c3ccccc3)nc3c2CCC3)C1 (stereo not given)	40µM*	i	0%	?
COCc1cc(C[C@@H]2C[C@H](NS(C)(=O)=O)C2(C)C)no1	5%[138 µM]	i	4%[70.6 µM]	3%[172 µM]
CC[C@H]1CN(C(C)=O)CC[C@H]1CC(=O)Nc1nccs1	100µM*	i	-20%[70.6 µM]	112µM*
COCc1noc([C@@H]2CN(S(=O)(=O)Cc3ccc(F)cc3)C[C@H]2C(N)=O)n1	-13%	i	-1%	-4%
Cc1ccc(NC(=O)N2CCc3c(C(=O)NCCCN4CCCC4=O)cccc32)cc1	?	0.28µM*	1.4µM*	45µM*
COc1ccc(F)cc1-c1cccc(C(=O)NCCNC(=O)c2ccccc2F)c1	?	·	·	40µM*
COc1ccc(-c2[nH]nc3ncc(-c4ccccc4F)nc23)cc1F	50µM*	i	-16%[70.6 µM]	?
SMILES	NIH3T3 tox	Luciferase inh	hNpr1 antagonist	HEK cytotox
Cc1ccc(CNC(=O)C2(c3ccc(NC(=O)C4CC4)cc3)CCCCC2)o1	?	i	-10%	45µM*
O=C(NC1CCCCC1)N[C@H]1CO[C@H]2[C@@H]1OC[C@@H]2n1nnnc1-c1ccc2c(c1)OCO2	-20%	i	2%	-22%
CC(=O)Nc1ccc(S(=O)(=O)N[C@H]2CO[C@H]3[C@@H]2OC[C@H]3OC(=O)Nc2ccc(C(C)=O)cc2)cc1	-22%	i	-6%	i
Cc1ccccc1CNC(=O)C1(c2ccc(NS(C)(=O)=O)cc2)CCCCC1	28µM*	i	-1%	-29%
Cc1ccc(Nc2ccnc(N3CCC(N[S+](=O)([O-])c4ccc(C)cc4)CC3)n2)cc1	32µM*	·	·	?
O=C(c1cccc2[nH]ccc12)N1CCC(n2cc(-c3nc(-c4ccccc4)no3)nn2)C1 (stereo not given)	?	?	11µM*	?
Cn1ccc2c(C(=O)NCc3cccnc3)nc(-c3cccc(N4CCOCC4)c3)cc21	?	i	-21%[70.6 µM]	?
COc1cccc(CNC(=O)c2ccc3nc(-c4ccnc(Cl)c4)oc3c2)c1	-30%	·	·	-8%
CN1Cc2ccc(NCc3ccccc3)nc2C(C)(C(=O)NCc2ccc3c(c2)OCO3)C1 (stereo not given)	?	i	-28%	?
Cc1ccc(C(CC(=O)Nc2ccc(F)cc2)c2c[nH]c3ccccc23)cc1 (stereo not given)	45µM*	i	-26%	?
Cn1ccnc1CN1C(=O)CO[C@H]2CN(CCCc3ccccc3)C[C@H]21	112µM*	i	-25%[70.6 µM]	?
COc1ccc2nc(C[C@@H]3C[C@@H](C(C)C)[C@H](CNCc4ccccn4)C=C3C)[nH]c2c1	?	i	-25%[70.6 µM]	79µM*
O=C(Nc1ccc2c(c1)OCCO2)N1CCC(Cc2nc(-c3ccncc3)n[nH]2)CC1	-31%	79µM*	-22%	-7%
C#CCNC(=O)C1CCCN1Cc1cccc(-c2ccc(C)c(Cl)c2)c1 (stereo not given)	40µM*	·	·	40µM*
Cc1cc(NC(=O)CN2C(=O)NC(c3ccccc3Cl)C3=C2COC3=O)ccc1Br (stereo not given)	40µM*	?	-22%	45µM*
O=C(NC1CCNCC1)c1cc(C2CC2)nc2c1c(C1CCCN1)nn2-c1ccccc1 (stereo not given)	22µM*	·	·	45µM*
CCOc1ccc(CN2CC(Oc3ccccc3C(=O)NCc3ccccc3)C2)cc1	?	·	·	20µM*
COCCc1noc([C@@H]2CN(Cc3ccc(F)cc3)C[C@H]2CO)n1	2%	i	2%	i
Cc1ccsc1C(=O)N1CCC2(CC1)CC(N(Cc1ccc(F)cc1)C1CC1)CCO2 (stereo not given)	?	i	-25%	?
COc1cc(O)ccc1CN1CCn2nnc(CCC(=O)N3CCCC3)c2C1	-3%	i	-26%	-4%
Cc1ncsc1CCCNc1nc(-c2ccccn2)nc2c1CCNCC2	-15%	i	0%	-22%
O=C1NCCCCCCN(Cc2cccc(F)c2)[C@H]2CCC[C@@H]12	?	i	-15%	79µM*
CN1Cc2ccc(Nc3ccccc3)nc2C(C)(C(=O)NCc2ccc3c(c2)OCO3)C1 (stereo not given)	50µM*	i	-15%[70.6 µM]	79µM*
COc1ccc(CN2C[C@H](O)C[C@H]2c2nc(-c3ccncc3)no2)cc1	-11%[174 µM]	i	0%[70.6 µM]	?
COc1cccc(-c2cc(C3CCN(C(=O)Nc4ccc(OC)cc4OC)CC3)[nH]n2)c1	?	i	-4%	?
CC(=O)Nc1ccc(NC(=O)Cn2ccn3nc4c(c3c2=O)CCCCC4)cc1	?	i	3%	35µM*
Cc1ccc(-c2ccc3nnc(CNC(=O)c4ccc(F)cc4)n3n2)cc1	-17%	i	1%	?
O=C(NCc1ccccc1)c1cn2cc(-c3ccc(F)cc3)sc2n1	-34%	·	·	-9%
COc1ccccc1CN1CCN(C(=O)c2ccc3c(c2)C(O)CCCCCN3C)CC1 (stereo not given)	?	i	-22%	50µM*
Cc1ccc(C(=O)N2CCc3nc(C(C)C)nc(-c4ccc(Cl)cc4)c3CC2)cc1	?	·	·	79µM*
